Compound activity from PubChem.
Sampled rows, rich in hits. Any-hit rate of the full collection: about 7.4%.
M1 ag: agonists of M1 muscarinic receptor. CHO-M1 cells, Fluo-4 calcium fluorescence, agonist mode; hits give high values. B-score at 10 µM. 3% of 64,000 active. AID 626;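 active = fluorescence rise, raw or as B-score row- and column-corrected plate score, outside the 99.7% band of its plate's samples, either direction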
D1 allo mod: allosterically modulates the human D1 dopamine receptor; 5.9% of 58,000 active; HEK293 D1, CRE-luciferase, dopamine EC30 potentiation; actives deviate in either direction; P21728; B-score at 10 µM;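 active = luminescence count or its row- and column-corrected plate score outside the 99.7% band of the plate's sample wells, on either side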
hDAT+cocaine: human DAT dopamine uptake with cocaine, either direction; Q01959; LLC-PK1 hDAT cells, [14C]-dopamine uptake with cocaine IC80; actives deviate in either direction; B-score at 10 µM; 1.3% of 110,000 active;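 active = Z score or B-score, a plate-position-corrected score, falls beyond the plate's 99.7% confidence bounds, in either direction; inactive = both scores lie inside the 99.7% bounds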;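 note: scored against the spread of the other compound wells on the same plate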
FXIa mix inh: blocks human factor XIa in pooled compound mixtures; P03951; purified FXIa, fluorogenic substrate; inhibition, % at 5 µM; 0.19% of 62,000 active; AID 680;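 note: each value is inhibition by a whole ten-compound pool holding the compound; 0% = enzyme with no mixture and 100% = wells lacking enzyme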
FXIIa mix inh: factor XIIa (human) inhibition, mixture screen; P00748; purified FXIIa, fluorogenic substrate, pooled mixtures; inhibition, % at 5 µM; 0.2% of 62,000 active;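 note: 0% = enzyme without compound and 100% = no enzyme blank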
M1 antag: antagonists of rat M1 muscarinic receptor; CHO-M1 cells, Fluo-4 calcium, ACh EC80 antagonist mode; hits give low values; B-score at 10 µM; 3.4% of 64,000 active; AID 628;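 active = calcium fluorescence response, raw or row-and-column corrected B-score, differing from the plate sample mean either way at a set confidence level, mostly lower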
Target sequence (P08482 whole entry, looked up): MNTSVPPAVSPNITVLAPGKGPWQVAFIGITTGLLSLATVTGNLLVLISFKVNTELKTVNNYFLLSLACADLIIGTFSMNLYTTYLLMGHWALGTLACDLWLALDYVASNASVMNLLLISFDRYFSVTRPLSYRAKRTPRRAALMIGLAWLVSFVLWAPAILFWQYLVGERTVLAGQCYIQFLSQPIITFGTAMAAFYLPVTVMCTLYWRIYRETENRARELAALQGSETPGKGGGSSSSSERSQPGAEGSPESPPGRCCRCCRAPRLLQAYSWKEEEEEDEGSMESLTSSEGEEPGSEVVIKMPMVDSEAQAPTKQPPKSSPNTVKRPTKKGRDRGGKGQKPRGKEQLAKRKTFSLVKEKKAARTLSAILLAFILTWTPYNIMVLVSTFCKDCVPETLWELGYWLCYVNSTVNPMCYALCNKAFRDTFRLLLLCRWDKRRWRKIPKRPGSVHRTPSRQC
D1 mod confirm: confirmation of human D1 dopamine receptor allosteric modulators; shares compounds with D1 allo mod; AID 642; luminescence at 10 µM; HEK293 D1 CRE-luciferase, dopamine EC30 potentiation; hits give high values; 88% of 2,200 active;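 active = luminescence in either of two replicates above the same-plate mean plus 3 SD of the low-dose dopamine control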
D1 no dopamine: activates D1 CRE-luciferase signal without dopamine present | shares compounds with D1 allo mod | HEK293 D1 CRE-luciferase, luminescence, no dopamine; hits give high values | luminescence at 10 µM | 0.8% of 1,900 active | AID 646; in the data active = luminescence above about 3900
Isoprot counter: counter-screen for D1 modulators: isoproterenol response in HEK293 cells | AID 647 | HEK293 D1 CRE-luciferase, isoproterenol EC30 counter-screen | 63% of 2,200 active | shares compounds with D1 allo mod | calls only at 10 µM;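 active = luminescence in either replicate above plate mean of wells with a partly effective reference agonist dose plus 3 SD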;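 note: isoproterenol raises cAMP through native beta-adrenoceptor Gs so signal bypasses D1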
The depositor's hits bear a star; i = inactive; nt = no result shown; + = active, no number. Cut-off read from the data, not from the text of the source, unless noted: active = inhibition above about 20% (passing the limit was not always enough); inactive = the rest.

SMILES	M1 ag	D1 allo mod	hDAT+cocaine	FXIa mix inh	FXIIa mix inh	M1 antag	D1 mod confirm	D1 no dopamine	Isoprot counter
O=C(Nc1nonc1NC(=O)C1CCCCC1)C1CCCCC1	-0.77	17*	0.33	7	0	-0.96	25348*	1748	+
N#Cc1c(N)oc(-c2ccc3c(c2)OCO3)c1-c1ccc2c(c1)OCO2	-0.33	4.5*	0.00033	13	1	0.92	26576*	1760	+
Nc1nc2n(n1)C(c1ccccc1)CC(c1ccc(F)cc1)N2 (configuration not stated)	0.039	6*	2.1	4	-2	-0.59	11012*	1632	i
CC(=O)Nc1ccc(S(=O)(=O)NCCSCc2ccc(Cl)cc2Cl)cc1	nt	nt	-0.85	nt	nt	nt	nt	nt	nt
CCSc1ncc(Cl)c(C(=O)Nc2ccc(S(=O)(=O)Nc3onc(C)c3C)cc2)n1	0.82	5.6*	-0.39	5	-5	0	11540*	1528	i
c1coc(CSCc2cn3cccnc3n2)c1	-0.4	0.33	-0.3	-3	0	0.13	nt	nt	nt
CCCOn1c(OCC(C)C)nc2ccccc2c1=O	0.15	4.5*	-1.5	4	-17	-0.0034	12220*	1508	+
CCn1nnc(-c2ccccc2NC(=O)c2cc(OC)c(OC)c(OC)c2)n1	0.014	5.5*	0.79	1	8	-0.026	16052*	1640	+
Nc1nnc(-c2ccco2)s1	0.16	0.75	-1	5	7	-0.36	nt	nt	nt
CC1(C)CC(=O)C2=C(C1)N(c1ccccc1)C(N)=C(C#N)C2c1ccccc1 (configuration not stated)	nt	nt	-1.1	nt	nt	nt	nt	nt	nt
COC(=O)c1ccc(CSc2nc3c(cnn3-c3ccccc3)c(=O)[nH]2)o1	-0.18	6.5*	-2.2	nt	nt	0.28	12392*	1648	+
COc1cc2c(cc1OC)-c1cc(Nc3ccc4c(c3)OCCO4)nc(=O)n1CC2	-0.0016	24*	0.85	9	5	-2.6	13360*	1788	+
C/C(CC(=O)Nc1ccccc1C)=N\NC(=O)Cc1csc(N)n1	nt	nt	0.34	nt	nt	nt	nt	nt	nt
Clc1ccc2[nH]c3c(NCCN4CCOCC4)ncnc3c2c1	1.1	3.2	-0.51	nt	nt	-0.34	nt	nt	nt
CCCc1[nH]nc2c1C(c1cccnc1)C(C#N)=C(N)O2 (configuration not stated)	0.21	6.7*	-1.1	9	3	0.66	3948	1664	i
FC(F)(F)c1nc2ncc(Cl)cc2[nH]1	-1.1	-0.46	-1.2	7	2	-0.27	nt	nt	nt
O=C(CCN1CCCCCC1)c1ccccc1	nt	nt	-0.78	nt	nt	nt	nt	nt	nt
CCn1c(=O)cc(SCC(=O)N2CCCCC2)c2ccccc21	0.38	nt	0.22	3	7	-0.27	nt	nt	nt
Cc1cc2c(c(N)n1)c(=O)oc1ccccc12	-0.33	22*	-0.046	-41	-3	-0.33	19088*	nt	+
CCOc1ccc(CCNC(=O)C2CCN(c3nnc(-n4cccc4)s3)CC2)cc1	nt	nt	0.94	nt	nt	nt	nt	nt	nt
CCN(CCCNC(=O)CN(C)S(=O)(=O)c1cccc2nsnc12)c1cccc(C)c1	-0.27	3.5*	0.95	7	9	-0.36	13504*	1728	i
c1ccc2[nH]c(SCc3ccc(-c4nnco4)cc3)nc2c1	-1.1	-0.011	0.35	3	-7	-0.078	nt	nt	nt
COc1ccc(NC(=O)CN(c2ccc(C(C)C)cc2)S(=O)(=O)c2c(C)noc2C)cc1OC	-0.23	3*	-0.075	5	5	-0.0066	4788	1104	i
COc1cccc(NC(=O)n2nc(N)cc2-c2ccc(Cl)cc2)c1	0.37	0.17	1.9	5	-1	-0.81	nt	nt	nt
COc1ccc(-c2csc3nc(C)n(-n4cccc4)c(=O)c23)cc1OC	0.67	4.9*	0.84	4	26	0.12	6784*	1784	i
SMILES	M1 ag	D1 allo mod	hDAT+cocaine	FXIa mix inh	FXIIa mix inh	M1 antag	D1 mod confirm	D1 no dopamine	Isoprot counter
N#Cc1c(N)n(C2CCCCC2)c2nc3ccccc3nc12	-0.12	3.3*	0.16	-8	9	0.5	10836*	1704	+
CCCc1nc2sc3c(SCC(=O)NCc4ccco4)ncnc3c2c2c1CCC2	-0.54	5.3*	0.15	4	3	-0.39	8768*	1628	i
CCn1c2c(c3cc(Cl)ccc31)CCCC2=O	-0.57	-0.98	1	7	6	0.15	nt	nt	nt
O=c1c2c(-c3cccs3)csc2ncn1-n1cccc1	nt	nt	0.71	nt	nt	nt	nt	nt	nt
COc1ccc(NC(=O)CSc2nnc(C)n2Cc2ccccc2)cc1	nt	nt	0.013	nt	nt	nt	nt	nt	nt
Cc1ccc2[nH]c3c(c2c1)CN(C(=O)CN1CCN(Cc2ccc4c(c2)OCO4)CC1)CC3	0.065	-1.4	0.17	4	3	-1.6	nt	nt	nt
CCCC(c1nnnn1CS(=O)(=O)c1ccc(C)cc1)N1CCN(c2ccc(F)cc2)CC1 (configuration not stated)	nt	nt	-1	10	5	nt	nt	nt	nt
CCOc1ccc2nc(NC3=NCN(Cc4ccco4)CN3)nc(C)c2c1	-0.58	0.016	nt	-7	5	-0.023	nt	nt	nt
Cc1ccc2c(c1)-c1c(ssc1=S)C(C)(C)N2C(=O)CSc1nncn1C	-0.51	3.8*	-0.64	2	-16	-1	11288*	1508	i
Cn1cnnc1SCC(=O)Nc1ccc2nc(SCc3ccccc3)sc2c1	-0.16	-0.81	1	6	-14	0.05	nt	nt	nt
COc1cc2c(cc1OC)C(C(=O)Nc1ccc3c(c1)OCCO3)C1c3ccccc3CCN1C2=O (configuration not stated)	0.026	4.1*	1.2	5	0	0.19	6868*	1804	i
CC(C)OC(=O)CCC/C=C\C[C@@H]1[C@@H](CC[C@@H](O)CCc2ccccc2)[C@H](O)C[C@@H]1O	nt	nt	1.1	nt	nt	nt	nt	nt	nt
Cn1c(NC(=O)c2ccc(Cl)cc2Cl)cc(=O)n(C)c1=O	-0.32	4.5*	0.33	-2	-17	-0.73	8676*	1848	+
CCOC(=O)C(C)Oc1cccc2c(=O)n(CC(=O)NCc3ccco3)ccc12 (configuration not stated)	-0.62	3.3*	-1.3	4	5	-0.074	6652*	1628	i
Cc1ccc(-c2cc(-c3ccc4c(c3)OCO4)c(C#N)c(N)n2)o1	-0.094	5.9*	0.82	5	-20	0.25	8720*	1720	i
CC(=O)c1c(C(C)=O)c(C)n(Cc2ccc(Cl)cc2)c1C	nt	nt	-1.5	nt	nt	nt	nt	nt	nt
c1ccc(-c2nn3nnnc3c3ccccc23)cc1	0.36	12*	0.2	-8	-4	-0.054	13348*	1552	+
COc1cc(NC(=O)Cc2nn(C)c(=O)c3ccccc23)cc(OC)c1	0.79	-0.48	-0.19	-5	-14	-1	nt	nt	nt
CC(C)C1C(C#N)=C(N)Oc2n[nH]c(-c3cccs3)c21 (configuration not stated)	1.1	3.6*	-0.11	10	4	1.1	8472*	1560	i
